An excerpt weighted towards active compounds, which were near 1.1% of everything screened.
PfHsp40 rescue: compounds rescuing yeast from Plasmodium falciparum HSP40 toxicity | S. cerevisiae expressing PfHsp40, growth rescue, ATP luminescence | growth rescue, % at 12.5 µM | 340,000 compounds, 0.68% hits | AID 504582; in the data active = growth rescue above about 28%, passing the limit was not always enough; inconclusive = no clear call, values can overlap the other calls;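 note: yeast W303a lacking pdr1 and pdr3 grown in galactose medium; growth measured after three days at 30 °C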
MazEF act: activators of E. coli MazEF toxin-antitoxin RNase; P0AE70; FAM/BHQ RNA-DNA oligo cleavage fluorescence, 5 h; activation, % at 20 µM; 350,000 compounds, 0.32% hits; AID 504720; in the data active = activation above about 50%
Target sequence (P0AE70 whole entry, looked up): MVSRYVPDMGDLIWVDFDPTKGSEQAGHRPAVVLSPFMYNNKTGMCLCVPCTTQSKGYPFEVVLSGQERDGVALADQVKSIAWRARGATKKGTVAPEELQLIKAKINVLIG
Yp Topo-I inh: blocks Yersinia pestis topoisomerase I activity; Y. pestis Topo-I cleavage product accumulation, plate reader; activity, % at 10 µM; AID 504884; 360,000 compounds, 0.064% hits; in the data active = activity above about 50%, passing the limit was not always enough; inconclusive = no clear call, values can overlap the other calls
BioA inh: BioA (M. tuberculosis) enzyme inhibition; 360,000 compounds, 0.096% hits; inhibition, % at 9.99 µM; purified M. tuberculosis BioA enzyme, plate reader; in the data active = inhibition above about 40%; inconclusive = no clear call, values can overlap the other calls
3CLpro inhibitor: SARS-CoV 3CLpro protease inhibition. P0C6X7. recombinant SARS-CoV 3CLpro, quenched FRET peptide cleavage. inhibition, % at 6 µM. 290,000 compounds, 0.14% hits. AID 1706; in the data active = inhibition above about 12%
BJeLR lethal: kills HRASV12-expressing BJeLR cells | inhibition, % (no concentration beside the values) | BJeLR (HRASV12) viability, CellTiter-Glo ATP luminescence, 48 h | 300,000 compounds, 0.17% hits | AID 1554; in the data active = inhibition above about 50%; inconclusive = no clear call, values can overlap the other calls
Starred values were filed as active, the others as inactive; u = inconclusive; x = not tested or not shown; + = active, no number.

SMILES	PfHsp40 rescue	MazEF act	Yp Topo-I inh	BioA inh	3CLpro inhibitor	BJeLR lethal
O=C(COC(=O)c1ccc([N+](=O)[O-])o1)Nc1ccc(N2CCOCC2)cc1	95*	1	4	0	x	x
CCOC(=O)C1=C(C)NC2=C(C(=O)C(C(=O)OCC)C(c3ccco3)C2)C1c1ccccn1 (stereo not drawn)	0	63*	4	x	0	-3
Cc1c(C(=O)O)sc2nc(-c3cccs3)cc(C(F)(F)F)c12	0	-11	14	4	3	-7
Cn1cnc([N+](=O)[O-])c1S(=O)(=O)Oc1cccc2ccccc12	u	-20	-6	4	x	x
CCC1CCCCN1CCCNC(=O)c1cn(C)c2ccc(S(=O)(=O)N(C)C3CCCCC3)cc2c1=O (stereo not drawn)	38*	9	19	0	-4	5
O=[N+]([O-])c1ccc(Cl)cc1Sc1nc2ccccc2o1	165*	-9	17	1	6	-5
CC(C)NC(=O)Nc1ccc2c(c1)C(=O)N([C@@H](C)CO)C[C@H](C)[C@H](CN(C)Cc1ccc3c(c1)OCO3)OCCCC[C@H](C)O2	x	x	x	2	x	x
O=C(COC(=O)c1ccc(Br)o1)Nc1ncc(Cl)cc1Cl	0	9	3	x	0	7
O=C(CSc1nc2c(c(=O)n1-c1ccc(Cl)cc1)SCC2)N1CCCC1	3	5	4	2	3	-4
O=C(C[C@H]1C/C=C\CC[C@H](Cc2ccc(F)cc2)C(=O)O[C@@H](c2ccccc2)CNC1=O)N[C@@H](CO)Cc1ccccc1	3	25	89*	-1	x	x
COc1ccc(NC(=O)N(C)C[C@@H]2OCCCC[C@H](C)Oc3ccc(NS(=O)(=O)c4ccccc4)cc3C(=O)N([C@@H](C)CO)C[C@@H]2C)cc1	x	x	x	-1	x	x
Cc1ccc(SCc2cc(=O)[nH]c(Nc3nc(C)c4ccc(C)cc4n3)n2)cc1	0	-102	113*	x	1	0
C=CCN1Cc2ccccc2[C@H]2OC(c3ccc(OCCCO)cc3)=N[C@@]2(CCS(=O)(=O)c2ccccc2)C1=O	x	x	x	0	x	x
Cn1nc(-c2ccccc2)c2nc3ccccc3nc21	1	+	-7	-13	5	-13
COc1cccc(NC(=O)CN(C)C(=O)c2ccccc2OCC(=O)Nc2cccc(C(F)(F)F)c2)c1	-1	-1	6	-1	x	-1
C[C@@H]1CN([C@H](C)CO)C(=O)c2cc(-c3ccc(F)cc3)cnc2O[C@@H]1CN(C)Cc1cncnc1	x	x	x	-2	x	x
Cc1ccc(/C=C2\SC(=S)N(C(Cc3ccccc3)C(=O)O)C2=O)cc1 (stereo not drawn)	161*	-6	1	6	4	-18
COCC(=O)N1C[C@H](C)[C@@H](OC)CN(C)C(=O)c2cc(NC(=O)NC(C)C)ccc2OC[C@@H]1C	x	x	x	0	x	x
Cc1ccc2nc(C(Cl)(Cl)Cl)nc(N/N=C/c3ccc([N+](=O)[O-])cc3)c2c1	-1	55*	-1	0	x	x
Cc1nc(Nc2ccc(Cl)c(Cl)c2)sc1C(=O)Nc1ccccc1	103*	10	-9	0	0	8
c1ccc(CCNc2ccnc3cc4ccccc4cc23)cc1	189*	-11	1	x	2	22
O=C1C(Cl)=C(Nc2ccc3cn[nH]c3c2)C(=O)c2ccccc21	-1	16	-5	-1	6	87*
COc1cc2c(c(OC)c1OC)-c1ccc(O)c(=O)cc1[C@@H](NC(C)=O)CC2	325*	6	-2	1	x	x
COCCNC(=O)C[C@H]1C=C[C@@H](NS(=O)(=O)c2ccc(C)cc2)[C@H](CO)O1	x	x	x	-2	x	x
COc1cc(C(=O)Oc2cccnc2)cc(OC)c1OC	2	4	1	3	6	4
SMILES	PfHsp40 rescue	MazEF act	Yp Topo-I inh	BioA inh	3CLpro inhibitor	BJeLR lethal
CN(C)C=Nc1nonc1-c1ccccc1	0	8	0	x	-5	-14
CCOC(=O)c1c(N)sc(-c2ccccc2)c1C	6	0	-8	1	6	-1
CCc1ccc(NC(=O)CSc2ccc(-c3ccccn3)nn2)cc1	305*	-9	-5	-1	3	-14
CCC(C)C(N)C1=NC(C(=O)N[C@@H](CC(C)C)C(=O)N[C@H](CCC(=O)O)C(=O)N[C@H](C(=O)N[C@H]2CCCCNC(=O)[C@H](CC(N)=O)NC(=O)[C@@H](CC(=O)O)NC(=O)[C@H](Cc3cnc[nH]3)NC(=O)[C@@H](Cc3ccccc3)NC(=O)[C@H]([C@@H](C)CC)NC(=O)[C@@H](CCCN)NC2=O)[C@@H](C)CC)CS1 (stereo partly drawn)	-1	387*	16	2	x	x
Cc1c(Cl)cccc1NS(=O)(=O)c1ccc2c(c1)C1C=CCC1C(c1ccc(C(=O)O)cc1)N2 (stereo not drawn)	35*	-6	-1	x	3	x
O=C(NCc1ccccc1)c1c(Cl)nc(Cl)c(Cl)c1Cl	-1	0	6	x	3	70*
O=C1/C(=C/c2cccs2)SC(=S)N1NS(=O)(=O)c1ccccc1	222*	-7	3	1	-2	0
COC(/C(=N/O)c1ccc(Cl)cc1)c1ccccc1 (stereo not drawn)	122*	-6	-1	1	2	-1
O=C(Nc1cccnc1)c1cccc(-c2cc3ccccc3oc2=O)c1	-1	-83	-1	x	5	-9
Cc1c(NC(=O)/C(C#N)=C/c2ccc(-c3ccc(Cl)c(Cl)c3)o2)c(=O)n(-c2ccccc2)n1C	1	-4	11	x	-4	-12
CCCc1ccc2oc(C(=O)NCCc3nc(C(=O)OCC)cs3)c(C)c2c1	40*	8	9	4	4	-6
CC(=O)NC(c1ccc(C)cc1)c1cc(Cl)c2cccnc2c1O (stereo not drawn)	-1	-5	-2	-1	1	12
O=S1(=O)[C@H]2C[C@@H]3C=C[C@@]2(CN1Cc1cccc(C(F)(F)F)c1)O3	0	4	4	0	1	8
Cc1cccc(NC(=S)NN2CCN(C)CC2)c1C	-1	0	-4	0	0	-5
O=C(c1ccc(Cl)cc1)N1CCN(c2ccc(F)cc2)CC1	110*	2	9	5	1	-2
O=C(/C=C/c1cccc([N+](=O)[O-])c1)NC1CC2CCC1C2 (stereo not drawn)	51*	11	2	x	-1	4
C[C@@H]1CN([C@@H](C)CO)C(=O)c2cc(NC(=O)CCN3CCOCC3)ccc2O[C@H]1CN(C)Cc1ccc(Oc2ccccc2)cc1	x	x	x	2	x	x
O=C(CSc1ccc(-c2ccccn2)nn1)N1CCCCC1	135*	6	-1	x	-4	-11
Cc1cc(C(=O)N/N=C/c2ccc(-c3ccc([N+](=O)[O-])cc3C)o2)n[nH]1	1	75*	-4	-2	-2	-7
CCOC(=O)c1ccccc1NC(=O)CSc1ccc(-c2ccccn2)nn1	211*	4	36	0	3	0
O=c1c2nncn2c2cc(C(F)(F)F)ccc2n1CCNc1ncc(C(F)(F)F)cc1Cl	0	0	9	-2	-2	-2
CCC(=O)NC(c1ccccc1OC)c1ccc2cccnc2c1O (stereo not drawn)	u	0	-5	x	2	24
Cc1ccc(S(=O)(=O)Nc2ccc3c(c2)CC(=O)N([C@H](C)CO)C[C@@H](C)[C@@H](CN(C)S(=O)(=O)c2ccc(Cl)cc2)O3)cc1	x	x	x	-3	x	x
COC(=O)CSc1nc2cc(C)cc(C)c2cc1C#N	-2	131*	-2	-1	6	-6
Cc1cc(NC(=O)CSc2nc(-c3ccccc3Cl)nc3c2c(=O)n(C)c(=O)n3C)no1	-1	112*	9	x	1	-20
